This note sets out measurements from PubChem BioAssay.

Active and inactive are the calls of the source.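 Rule for the calls, unless noted: active = fluorescence slope after compound addition differing from the mean of all screened samples at 99.7% confidence, in either direction; inactive = the rest.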

Assay [1] can be described thus: inhibitors of TNFa-induced NFkB p65 translocation, primary screen, imaging, HUVEC, MLSMR starter and 10KST1 sets (AID 438;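 active = inhibition above 20% together with a positive visual image hit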;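 note: compound added about 3h40 before a 20 min TNFalpha stimulation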;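 for inhibition: signal is the nuclear over cytoplasmic p65 intensity ratio per well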). As to conditions: HUVEC TNFa-induced p65 nuclear translocation; cell count: measured here: nuclei count (cytotoxicity indicator), at 2.08 µM; inhibition: at 2 µM, stronger effect = higher value, 0% TNFa-plus-vehicle, 100% no-TNFa wells.
A short description of assay [2]: endothelial E-selectin expression blockers – imaging, HUVEC, immunofluorescence, MLSMR starter and 10KST1 sets, primary screen (AID 487;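 active = visually confirmed hit in the image check and inhibition above 20%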;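 for inhibition: signal is fraction of cell area covered by stained E-selectin grains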;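 for nuclei count: 100% = median nuclei count of all wells on the same plate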). As to conditions: HUVEC TNFalpha-induced E-selectin immunofluorescence imaging, at 2 µM; inhibition: stronger effect = higher value; nuclei count: measured here: cell number, toxicity.
Assay [3] is described as follows: Primary imaging screen for DUSP6 inhibitors that restore phospho-Erk in transfected HeLa cells, chemical complementation (AID 609;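 active = compounds giving at least 50% inhibition in the cell-based MKP-3 phosphatase rescue imaging test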;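 for inhibition: phospho-Erk level distribution per well compared with pooled transfected vehicle control wells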). As to conditions: HeLa MKP-3 transfected, phospho-Erk imaging KS statistic, at 10 µM, cells stimulated with TPA for 15 min.
In assay [4] the target is Dual specificity protein phosphatase 6 (Homo sapiens) (UniProt Q16828). The description is as above. As to conditions: HeLa MKP-3 transfected, phospho-Erk imaging KS statistic; at 10 µM; stronger effect = higher value; cells stimulated with TPA for 15 min.
The target of assay [5] is Voltage-gated potassium channel subunit beta-2 (Rattus norvegicus) (UniProt P62483). Briefly: inhibitors of rat Kvbeta2 reductase activity – biochemical, NADPH fluorescence, primary screen (AID 622;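 active = fluorescence slope higher than the sample average by over 3 SD, cut at about -0.22 in these data, passing the limit was not always enough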;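 note: slope of raw intensity against log time taken from 70 to 1610 s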). As to conditions: recombinant KvBeta, 4-cyanobenzaldehyde reduction, at 10 µM, stronger effect = higher value.
The target is the same in assay [6]. Briefly: enhancers of rat Kvbeta2 NADPH turnover – biochemical, NADPH fluorescence, primary screen (AID 623;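 active = NADPH fluorescence slope more negative than the mean of all samples by about 3 SD, 99.7% confidence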;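 note: fluorescence intensity change per second fitted from 20 to 320 s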). As to conditions: Recombinant KvBeta, NADPH fluorescence decrease slope, 10 min; at 10 µM; stronger effect = lower value.
In assay [7] the target is Alpha-2C adrenergic receptor (Homo sapiens) (UniProt P18825). Briefly: compounds altering alpha2C-coupled GIRK flux – cell-based, HEK293 alpha2C/GIRK1/2, thallium flux, primary screen (AID 624).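 Note: slope of fluorescence ratio to pre-addition baseline per second over 15 to 24 s.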 As to conditions: thallium flux BTC fluorescence, at 10 µM, actives lie on both sides.
A short description of assay [8]: loss of swimming-algae plug formation – whole organism, Chlamydomonas reinhardtii, WT vs cilia-less mutant, absorbance, 96-well, primary screen (AID 463189;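 active = inhibition at or above 50% relative to wild type and mutant plate controls; inactive = inhibition below 50%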;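 note: 0% = wild type cc124 cells in DMSO and 100% = ciliumless bld1 mutant cells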). As to conditions: Chlamydomonas reinhardtii gravitaxis, OD600 absorbance, 2 days; at 10 µM; stronger effect = higher value.
Assay [9] is described as follows: inhibitors of larval lipid processing in zebrafish, primary screen, whole organism, PED6 fluorescence, gall bladder and intestine (AID 686;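 active = a full or partial loss of lipid-probe fluorescence in the fish gall bladder, intestine or both, judged by eye; inactive = no fluorescence loss, or compound toxic to the fish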;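 note: larvae 5 to 7 days old with five fish per well; signal comes from phospholipase A2 cleavage of quenched PED6 carried via bile; overnight exposure to compound and PED6 before scoring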). As to conditions: Zebrafish larvae PED6 lipid processing, fluorescence scoring; screened at 20 µM (by protocol).
Where [10] appears, read: measured here: cell density z-score.
The mark [11] stands for this setting: measured here: nuclear c-Myc green intensity z-score.
[12] abbreviates: measured here: nuclear pErk red intensity z-score, stronger effect = higher value.

Voltage-gated potassium channel subunit beta-2 (Rattus norvegicus), sequence (P62483 whole entry, looked up): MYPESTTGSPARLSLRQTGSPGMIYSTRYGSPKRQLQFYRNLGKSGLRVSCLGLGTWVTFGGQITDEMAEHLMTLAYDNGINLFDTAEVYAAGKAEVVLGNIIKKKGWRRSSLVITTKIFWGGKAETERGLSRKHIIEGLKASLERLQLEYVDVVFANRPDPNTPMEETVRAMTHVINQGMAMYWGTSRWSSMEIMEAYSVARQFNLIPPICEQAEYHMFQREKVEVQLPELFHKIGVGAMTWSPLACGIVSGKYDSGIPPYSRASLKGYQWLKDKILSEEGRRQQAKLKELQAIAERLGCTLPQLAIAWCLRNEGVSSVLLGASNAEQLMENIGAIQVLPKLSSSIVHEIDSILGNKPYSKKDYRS
Alpha-2C adrenergic receptor (Homo sapiens), sequence (P18825 whole entry, looked up): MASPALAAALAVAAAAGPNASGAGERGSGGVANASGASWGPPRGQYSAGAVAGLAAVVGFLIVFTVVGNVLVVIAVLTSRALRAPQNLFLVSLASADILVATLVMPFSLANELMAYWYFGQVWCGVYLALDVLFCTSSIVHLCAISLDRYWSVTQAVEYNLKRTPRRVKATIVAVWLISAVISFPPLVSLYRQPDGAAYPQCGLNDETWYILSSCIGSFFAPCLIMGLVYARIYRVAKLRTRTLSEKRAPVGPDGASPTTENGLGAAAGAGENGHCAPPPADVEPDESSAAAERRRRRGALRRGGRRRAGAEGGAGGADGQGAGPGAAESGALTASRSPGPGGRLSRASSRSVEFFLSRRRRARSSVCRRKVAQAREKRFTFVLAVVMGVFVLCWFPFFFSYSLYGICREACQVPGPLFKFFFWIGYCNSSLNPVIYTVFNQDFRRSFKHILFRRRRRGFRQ
Dual specificity protein phosphatase 6 (Homo sapiens), sequence (Q16828 whole entry, looked up): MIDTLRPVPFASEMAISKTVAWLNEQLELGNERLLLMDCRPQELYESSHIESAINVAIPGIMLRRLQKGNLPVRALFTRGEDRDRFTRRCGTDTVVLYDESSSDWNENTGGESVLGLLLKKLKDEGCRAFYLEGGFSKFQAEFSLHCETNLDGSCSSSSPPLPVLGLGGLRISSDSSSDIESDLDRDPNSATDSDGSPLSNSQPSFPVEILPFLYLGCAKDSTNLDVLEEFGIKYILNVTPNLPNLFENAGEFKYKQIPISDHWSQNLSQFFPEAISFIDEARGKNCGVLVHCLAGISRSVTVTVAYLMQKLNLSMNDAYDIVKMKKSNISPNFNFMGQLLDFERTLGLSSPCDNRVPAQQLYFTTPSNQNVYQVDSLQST

Turning to `COC(=O)c1ccc(C2/C(=C(/O)c3ccc(OC)cc3)C(=O)C(=O)N2c2cc(C)on2)cc1` (configuration not stated), the cell count in assay [1] worked out at 311. In addition, the inhibition in [1] was -11.6% (inactive); in [2], -76.7% (inactive); in assay [4], 1.6e-07% (inactive); in [8], -6.24% (inactive). This compound showed a nuclei count in assay [2] of 138%. For the same compound, the z-score in assay [3] (setting [10]) was 0.558; in assay [3] (setting [11]), -1.16; in assay [3] (setting [12]) it was -1.06. Further, the fluorescence slope in [5] is -0.466 (inactive). The NADPH fluorescence slope in assay [6] is -5.4e-05 (inactive). The slope in [7] is 0.00772 (inactive).

On to `O=C1C2ON(c3ccccc3)C(c3ccncc3)C2C(=O)N1c1ccccc1` (configuration not stated), for which, in assay [1], the cell count turned out to be 359. Further, the inhibition is -4.2% (inactive) in [1], -13.9% (inactive) in assay [2], -14% (inactive) in assay [4] and 5.79% (inactive) in assay [8]. Moreover, in [2], the nuclei count was found to be 147%. The z-score in [3] (setting [10]) was 0.798; in assay [3] (setting [11]), -1.22; in assay [3] (setting [12]), 0.675. Also, in assay [5], the fluorescence slope is -0.419 (inactive). In addition, the NADPH fluorescence slope in assay [6] was -0.000134 (inactive). Also, in assay [7], the slope was 0.00494 (inactive).

As for `CC(=O)Nc1n[nH]c(S(=O)(=O)Cc2ccc(Cl)cc2Cl)n1`, the cell count in [1] worked out at 384. The inhibition in assay [1] was 7.4% (inactive); in assay [2] it was 5.6% (inactive); in assay [4] it was -7.01% (inactive); in [8] it was 16.4% (inactive). For the same compound, the nuclei count in assay [2] turned out to be 144%. The values for the z-score in assay [3] (setting [10]), in assay [3] (setting [11]) and in [3] (setting [12]) were -0.283, -0.511 and -0.141, respectively. Besides, the fluorescence slope in [5] is -0.401 (inactive). In [6], the NADPH fluorescence slope is -0.000133 (inactive). In assay [7], the slope is 0.00491 (inactive).

With `COc1ccc(CNC(=O)[C@H](C)NC(=O)C2CCN(S(=O)(=O)c3ccc(C)cc3)CC2)cc1`, the cell count in assay [1] was determined as 299. For the same compound, the inhibition in assay [1] was 10.2% (inactive); in assay [2] it was -34.1% (inactive); in assay [4], -3.5% (inactive); in assay [8], -1.92% (inactive). In assay [2], this compound gave a nuclei count of 110%. The z-score was -1.17 in assay [3] (setting [10]), 1.31 in [3] (setting [11]) and 0.673 in [3] (setting [12]). Further, the fluorescence slope in assay [5] is -0.475 (inactive). Further, the NADPH fluorescence slope in assay [6] was -9.4e-05 (inactive). Further, the slope in [7] is 0.00578 (inactive).

`CCCCc1cc(=O)oc2c(CN(C)C)c(O)c(Cl)cc12`: the cell count in assay [1] amounted to 409. In addition, the inhibition in [1] was -5.1% (inactive); in assay [2], -156% (inactive); in [4], -5.26% (inactive); in assay [8], 0.735% (inactive). In assay [2], this compound showed a nuclei count of 164%. For the same compound, the z-score is -0.211 in assay [3] (setting [10]), -0.0215 in assay [3] (setting [11]) and 0.835 in [3] (setting [12]). Moreover, the fluorescence slope in assay [5] is -0.163 (inactive). Moreover, the NADPH fluorescence slope in [6] was 2.2e-05 (inactive). In addition, the slope in assay [7] is 0.0046 (inactive).

Take `CCCc1cc(=O)oc2c(CN3CCCC3)c(O)c(Cl)cc12`: the cell count in assay [1] stood at 371. The inhibition was -2.3% (inactive) in [1], -95.9% (inactive) in assay [2], 22.8% (inactive) in [4] and -0.278% (inactive) in assay [8]. In addition, in [2], the nuclei count was 144%. Moreover, the z-score is 0.942 in assay [3] (setting [10]), -0.732 in assay [3] (setting [11]) and 0.231 in assay [3] (setting [12]). For the same compound, the fluorescence slope in [5] was -0.172 (inactive). In addition, the NADPH fluorescence slope in assay [6] is -2.5e-06 (inactive). The slope in [7] was 0.00449 (inactive).

In the case of `CCN(CC)CCn1c(O)c(N=O)c2ccccc21`, the cell count in assay [1] came out at 314. Moreover, the inhibition in [1] is -11.6% (inactive); in assay [2], -9% (inactive); in assay [4] it was 21% (inactive); in [8], 0.498% (inactive). This compound gave a nuclei count in [2] of 111%. The z-score in [3] (setting [10]) is -0.589; in [3] (setting [11]), -0.252; in assay [3] (setting [12]) it was 0.221. Moreover, the fluorescence slope in [5] is -0.482 (inactive). Further, in assay [6], the NADPH fluorescence slope was -3.1e-05 (inactive). Besides, the slope in assay [7] was 0.00988 (inactive).

As to `Cc1c(/C(O)=C2\C(=O)C(=O)N(CCCN(C)C)C2c2ccccc2)cnn1-c1ccccc1` (configuration not stated), in assay [1], the cell count came out at 528. Also, the inhibition in [1] was 1.1% (inactive); in assay [2], -134% (inactive); in assay [4] it was 1.6e-07% (inactive); in [8] it was -16.4% (inactive). The nuclei count in assay [2] was determined as 139%. Also, the z-score was -0.232 in assay [3] (setting [10]), 0.596 in [3] (setting [11]) and 1.69 in assay [3] (setting [12]). In addition, the fluorescence slope in [5] was -0.579 (inactive). In addition, the NADPH fluorescence slope in assay [6] was -2.7e-05 (inactive). For the same compound, the slope in [7] was 0.00616 (inactive). Also, the result in [9] was inactive.
